Measured values as given in PubChem BioAssay (EPA / NIEHS).
Active and inactive are the calls of the source. The calls were made as follows: active = hit-call score of the fitted dose curve at least 0.9, where 1 is the maximum; inactive = score below 0.9.

Legend:
Conditions in all cases: mRNA level, 48 h; actives raise or lower the signal
[1] = read-out: Broad substrate specificity ATP-binding cassette transporter ABCG2 (Homo sapiens) (UniProt Q9UNQ0); assay: LTEA_HepaRG_ABCG2: Life Technologies and Expression Analysis (LTEA) Assay for ABC Transporter (ABCG2) using HepaRG (AID 2283465)
Procedure, shortened: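 Gene expression of ABCG2 in HepaRG liver cells is quantified by qRT-PCR following 48 h exposure across an eight-point series topping at 100 uM. Values come from bidirectional fitting relative to DMSO vehicle.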

[2] = read-out: ATP-citrate lyase (ACLY), ACLY (gene 47); assay: LTEA_HepaRG_ACLY: Life Technologies and Expression Analysis (LTEA) Assay for ATP-citrate lyase (ACLY) using HepaRG (AID 2283466)
Procedure, shortened: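 ACLY expression changes in human HepaRG liver cells are quantified by qRT-PCR after 48 h exposure to test chemicals (maximum 100 uM, half-log steps). Values are fitted in both directions relative to 0.5% DMSO vehicle.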

[3] = read-out: Peroxisomal acyl-coenzyme A oxidase 1 (ACOX1) gene, ACOX1 (gene 51); assay: LTEA_HepaRG_ACOX1: Life Technologies and Expression Analysis (LTEA) Assay for Peroxisomal acyl-coenzyme A oxidase 1 (ACOX1) gene using HepaRG (AID 2283467)
Procedure, shortened: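 Human HepaRG hepatic cultures, 48 h treatment with test chemicals up to 100 uM. ACOX1 expression read by qRT-PCR relative to 0.5% DMSO vehicle.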

[4] = read-out: Alkaline Phosphatase, Placental (ALPP) gene, ALPP (gene 250); assay: LTEA_HepaRG_ALPP: Life Technologies and Expression Analysis (LTEA) Assay for Alkaline Phosphatase, Placental (ALPP) gene using HepaRG (AID 2283468);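 as to AC50: differentiated human HepaRG liver cells in serum-free induction medium; ALPP transcript by TaqMan qRT-PCR normalized to ACTB GAPDH and POLR2A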
Procedure, shortened: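 Expression of ALPP was quantified by qRT-PCR against three housekeeping genes in human HepaRG cultures treated for 48 h with an eight-point concentration series up to 100 uM. Activity in either direction was fitted relative to 0.5% DMSO.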

[5] = read-out: Bcl-2 (BAD) gene, BAD (gene 572); assay: LTEA_HepaRG_BAD: Life Technologies and Expression Analysis (LTEA) Assay for Bcl-2 (BAD) gene using HepaRG (AID 2283469)
Procedure, shortened: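 Activity values reflect up- or down-regulation of BAD mRNA in human HepaRG hepatic cells treated 48 h in serum-free medium, with eight-point half-log dosing capped at 100 uM and 0.5% DMSO vehicle.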

[6] = read-out: Bcl-2 (BAX) gene, BAX (gene 581); assay: LTEA_HepaRG_BAX: Life Technologies and Expression Analysis (LTEA) Assay for Bcl-2 (BAX) gene using HepaRG (AID 2283470)
Procedure, shortened: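 qRT-PCR read-out of BAX mRNA, normalized to three housekeeping genes, after 48 h chemical exposure of human HepaRG cells in serum-free induction medium; eight-point half-log series, top 100 uM, 0.5% DMSO vehicle; bidirectional fit versus DMSO.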

[7] = read-out: adenosine kinase (ADK) gene, ADK (gene 132); assay: LTEA_HepaRG_ADK: Life Technologies and Expression Analysis (LTEA) Assay for adenosine kinase (ADK) gene using HepaRG (AID 2283471)
Procedure, shortened: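 HepaRG (human liver), 48 h chemical exposure, 8-pt half-log series, top 100 uM, 0.5% DMSO vehicle. Readout: ADK mRNA by qRT-PCR vs housekeeping genes; bidirectional curve fit relative to DMSO baseline.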

[8] = read-out: Alpha-fetoprotein (AFP) gene, AFP (gene 174); assay: LTEA_HepaRG_AFP: Life Technologies and Expression Analysis (LTEA) Assay for Alpha-fetoprotein (AFP) gene using HepaRG (AID 2283472);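 as to AC50: AFP transcript by TaqMan qRT-PCR normalized to ACTB GAPDH and POLR2A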
Procedure, shortened: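 qRT-PCR (Fluidigm TaqMan) readout of AFP transcript, normalized to three housekeeping genes, fitted bidirectionally against 0.5% DMSO baseline. HepaRG cells received chemicals for 48 h in serum-free induction medium, top concentration 100 uM, half-log steps.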

BCL2L11 (gene 10018) = assay: LTEA_HepaRG_BCL2L11: Life Technologies and Expression Analysis (LTEA) Assay for Bcl-2 (BCL2L11) gene using HepaRG (AID 2283473)
Procedure, shortened: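 Cells were plated, cultured 48 h, switched to serum-free induction medium, then dosed in duplicate for 48 h at eight half-log concentrations up to 100 uM. Lysates underwent RNA isolation and TaqMan qRT-PCR; gain or loss versus DMSO was fitted.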

[9] = read-out: Apolipoprotein A-V (APOA5) gene, APOA5 (gene 116519); assay: LTEA_HepaRG_APOA5: Life Technologies and Expression Analysis (LTEA) Assay for Apolipoprotein A-V (APOA5) gene using HepaRG (AID 2283474)
Procedure, shortened: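 Human liver HepaRG cells are treated 48 h with test chemicals (100 uM top, half-log dilutions, 0.5% DMSO). APOA5 mRNA induction or loss is measured by qRT-PCR relative to vehicle.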

[10] = read-out: Apoptosis regulator Bcl-2 (Homo sapiens) (UniProt P10415); assay: LTEA_HepaRG_BCL2: Life Technologies and Expression Analysis (LTEA) Assay for Bcl-2 gene using HepaRG (AID 2283475);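 also: BCL2 transcript by TaqMan qRT-PCR normalised to ACTB GAPDH and POLR2A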
Procedure, shortened: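 qRT-PCR read-out (Fluidigm TaqMan) of BCL2 transcript, normalised to three housekeeping genes, after 48 h chemical exposure of HepaRG cells; 8-point half-log series, top 100 uM, 0.5% DMSO vehicle. Gain or loss of signal fitted relative to DMSO baseline.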

[11] = read-out: Bcl-2 (BID) gene, BID (gene 637); assay: LTEA_HepaRG_BID: Life Technologies and Expression Analysis (LTEA) Assay for Bcl-2 (BID) gene using HepaRG (AID 2283476)
Procedure, shortened: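 HepaRG, 48 h exposure, 8-pt half-log series, top 100 uM, 0.5% DMSO vehicle, duplicates. Readout: BID mRNA by TaqMan qRT-PCR; housekeeping-normalized; bidirectional curve fit vs DMSO baseline.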

Caspase-3 (Homo sapiens) = Caspase-3 (Homo sapiens) (UniProt P42574); assay: LTEA_HepaRG_CASP3: Life Technologies and Expression Analysis (LTEA) Assay for cysteine-aspartic acid protease (CASP3) using HepaRG (AID 2283477)
Caspase-3 (Homo sapiens), sequence (P42574 whole entry, looked up): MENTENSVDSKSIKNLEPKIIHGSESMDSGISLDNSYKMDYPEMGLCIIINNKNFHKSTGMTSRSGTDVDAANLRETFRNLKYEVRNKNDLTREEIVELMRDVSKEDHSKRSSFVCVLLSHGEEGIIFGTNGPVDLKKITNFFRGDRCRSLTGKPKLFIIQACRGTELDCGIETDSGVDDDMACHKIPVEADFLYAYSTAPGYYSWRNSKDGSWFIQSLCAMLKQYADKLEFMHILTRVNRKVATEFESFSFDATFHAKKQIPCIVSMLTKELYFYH
Procedure, shortened: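 In HepaRG liver cells dosed for 48 h at up to 100 uM (eight-point, duplicate), CASP3 expression changes are scored by qRT-PCR. Activity is fitted in both directions with 0.5% DMSO as baseline.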

[12] = read-out: Cytochrome P450 (CYP24A1), CYP24A1 (gene 1591); assay: LTEA_HepaRG_CYP24A1: Life Technologies and Expression Analysis (LTEA) Assay for Cytochrome P450 (CYP24A1) using HepaRG (AID 2283478)
Procedure, shortened: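 Human liver HepaRG cultures receive each chemical for 48 h across an eight-point half-log series topping at 100 uM in 0.5% DMSO. Induction or suppression of CYP24A1 mRNA is scored relative to vehicle after housekeeping-gene normalization.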

[13] = read-out: Cytochrome P450 (CYP1A2), CYP1A2 (gene 1544); assay: LTEA_HepaRG_CYP1A2: Life Technologies and Expression Analysis (LTEA) Assay for Cytochrome P450 (CYP1A2) using HepaRG (AID 2283479);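 as to AC50: TaqMan qRT-PCR transcript level normalized to ACTB GAPDH and POLR2A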
Procedure, shortened: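 Assesses CYP1A2 mRNA in human HepaRG liver cells after 48 h chemical exposure at up to 100 uM. Values come from qRT-PCR with bidirectional curve fitting relative to DMSO.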

[14] = read-out: cysteine-aspartic acid protease (CASP8), CASP8 (gene 841); assay: LTEA_HepaRG_CASP8: Life Technologies and Expression Analysis (LTEA) Assay for cysteine-aspartic acid protease (CASP8) using HepaRG (AID 2283480)
Procedure, shortened: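 Concentration-response in duplicate up to 100 uM (half-log steps, 0.5% DMSO) on differentiated HepaRG cultures for 48 h. Expression change of CASP8 mRNA is determined by TaqMan qRT-PCR with housekeeping-gene normalization.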

[15] = read-out: Cytochrome P450 (CYP2B6), CYP2B6 (gene 1555); assay: LTEA_HepaRG_CYP2B6: Life Technologies and Expression Analysis (LTEA) Assay for Cytochrome P450 (CYP2B6) using HepaRG (AID 2283481)
Procedure, shortened: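 Using 48 h treatment of HepaRG cells in serum-free induction medium, concentrations spanned half-log steps from 100 uM in 0.5% DMSO vehicle. CYP2B6 mRNA induction or loss is scored by qRT-PCR against DMSO.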

[16] = read-out: Cytochrome P450 2C19 (Homo sapiens) (UniProt P33261); assay: LTEA_HepaRG_CYP2C19: Life Technologies and Expression Analysis (LTEA) Assay for CYP2C19 using HepaRG (AID 2283482)
Procedure, shortened: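 Human HepaRG liver cells received test chemicals for 48 h (highest 100 uM, half-log dilutions in 0.5% DMSO). CYP2C19 mRNA induction or loss is read by multiplexed qRT-PCR and fitted in both directions versus vehicle.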

CYP2C8 (gene 1558) = assay: LTEA_HepaRG_CYP2C8: Life Technologies and Expression Analysis (LTEA) Assay for CYP2C8 using HepaRG (AID 2283483)
Procedure, shortened: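 This is a transcriptional endpoint in HepaRG cultures: 48 h exposure, highest concentration 100 uM. CYP2C8 mRNA is quantified by TaqMan qRT-PCR.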

CYP2C9 (gene 1559) = assay: LTEA_HepaRG_CYP2C9: Life Technologies and Expression Analysis (LTEA) Assay for CYP2C9 using HepaRG (AID 2283484)
Procedure, shortened: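 Eight-point concentration-response (highest 100 uM, half-log dilutions) in HepaRG cells for 48 h; CYP2C9 expression by qRT-PCR normalized to ACTB, GAPDH, POLR2A. Bidirectional fit, DMSO baseline.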

Measured: AC50

Apoptosis regulator Bcl-2 (Homo sapiens), sequence (P10415 whole entry, looked up): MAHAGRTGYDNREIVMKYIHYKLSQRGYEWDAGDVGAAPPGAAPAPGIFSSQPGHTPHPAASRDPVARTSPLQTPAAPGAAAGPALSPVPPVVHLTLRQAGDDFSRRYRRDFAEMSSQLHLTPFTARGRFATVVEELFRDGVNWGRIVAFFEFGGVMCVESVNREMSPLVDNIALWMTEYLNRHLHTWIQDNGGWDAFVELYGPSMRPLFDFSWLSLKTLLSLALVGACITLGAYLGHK
Cytochrome P450 2C19 (Homo sapiens), sequence (P33261 whole entry, looked up): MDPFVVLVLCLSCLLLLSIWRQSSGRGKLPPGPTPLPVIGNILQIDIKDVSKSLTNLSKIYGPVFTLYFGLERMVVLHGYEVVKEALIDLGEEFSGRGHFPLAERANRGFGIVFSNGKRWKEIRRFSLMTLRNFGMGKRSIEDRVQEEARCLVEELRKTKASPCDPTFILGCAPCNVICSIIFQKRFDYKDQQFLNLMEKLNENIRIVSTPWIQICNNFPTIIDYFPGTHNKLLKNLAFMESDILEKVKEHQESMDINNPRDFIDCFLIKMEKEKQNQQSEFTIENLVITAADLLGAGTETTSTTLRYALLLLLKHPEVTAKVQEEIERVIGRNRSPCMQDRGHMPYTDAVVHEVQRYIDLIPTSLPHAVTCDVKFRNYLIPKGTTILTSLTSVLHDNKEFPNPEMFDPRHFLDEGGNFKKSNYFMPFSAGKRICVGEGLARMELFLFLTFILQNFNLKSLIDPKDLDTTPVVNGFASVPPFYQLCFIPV
Broad substrate specificity ATP-binding cassette transporter ABCG2 (Homo sapiens), sequence (Q9UNQ0 whole entry, looked up): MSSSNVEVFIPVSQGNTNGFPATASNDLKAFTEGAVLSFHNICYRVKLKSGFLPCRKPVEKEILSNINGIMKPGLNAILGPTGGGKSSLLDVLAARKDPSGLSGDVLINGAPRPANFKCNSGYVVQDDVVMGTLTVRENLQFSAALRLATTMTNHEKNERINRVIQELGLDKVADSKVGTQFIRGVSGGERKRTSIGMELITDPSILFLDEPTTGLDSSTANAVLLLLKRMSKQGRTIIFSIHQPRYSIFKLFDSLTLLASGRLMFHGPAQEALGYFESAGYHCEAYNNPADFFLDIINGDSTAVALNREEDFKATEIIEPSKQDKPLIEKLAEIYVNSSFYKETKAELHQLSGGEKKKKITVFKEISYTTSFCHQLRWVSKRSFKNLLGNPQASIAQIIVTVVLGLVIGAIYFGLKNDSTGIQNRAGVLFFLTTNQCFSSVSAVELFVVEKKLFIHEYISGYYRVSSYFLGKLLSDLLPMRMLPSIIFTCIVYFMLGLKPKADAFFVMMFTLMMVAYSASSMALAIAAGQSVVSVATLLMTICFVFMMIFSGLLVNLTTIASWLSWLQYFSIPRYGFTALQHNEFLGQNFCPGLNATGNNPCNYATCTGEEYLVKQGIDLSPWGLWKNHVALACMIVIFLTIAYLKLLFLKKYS

C=CCc1cc(S(=O)(=O)c2ccc(O)c(CC=C)c2)ccc1O
active: [3] 79.8 µM | [4] 50 µM | [8] 79.1 µM | [9] 89 µM | [13] 8.77 µM | [15] 80.6 µM | [16] 95.4 µM | CYP2C8 (gene 1558) 97.2 µM | CYP2C9 (gene 1559) 93 µM
inactive: all other assays above

Cn1c(=O)c2[nH]cnc2n(C)c1=O
active: [11] 312 nM
not listed: CYP2C9 (gene 1559)
inactive: all other assays above

O=c1[nH]cnc2c1ncn2[C@H]1CC[C@@H](CO)O1
inactive: all assays above

Cc1nccn1-c1ccc(Sc2cccc(C3(C(N)=O)CCOCC3)c2)cc1
inactive: [2] | [5] | [6] | [11] | [12]
active: [1] 31.2 µM | [3] 12.2 µM | [4] 5.09 µM | [7] 13.1 µM | [8] 13.4 µM | BCL2L11 (gene 10018) 3.37 µM | [9] 11.3 µM | [10] 7.26 µM | Caspase-3 (Homo sapiens) 2.48 µM | [13] 18.6 µM | [14] 28.1 µM | [15] 9.76 µM | [16] 10.7 µM | CYP2C8 (gene 1558) 12.6 µM | CYP2C9 (gene 1559) 12.2 µM

OCC(CO)(CO)CO
inactive: all assays above

CCCCCOC(C)=O
inactive: all assays above

COS(C)(=O)=O
inactive: all assays above

NC(=O)NN=Cc1ccc([N+](=O)[O-])o1
active: [4] 0.468 µM | [5] 381 nM | [11] 267 nM | [12] 456 nM | [13] 0.377 µM
inactive: all other assays above

OC(CCl)CCl
inactive: all assays above

CCCOc1ccc(S(=O)(=O)N2CCN(CC)CC2)cc1-c1nc2c(CC)n(Cc3ccccn3)nc2c(=O)[nH]1
active: [2] 80.2 µM | [4] 50 µM | [8] 26.9 µM | [13] 79.4 µM | [15] 5.14 µM | [16] 18.2 µM | CYP2C8 (gene 1558) 3.5 µM
inactive: all other assays above

O=C(O)c1cccc(C(=O)O)c1
active: [13] 82.6 µM
inactive: all other assays above

CCn1nc(C)c2c1C(=O)NCC(c1ccc(O)cc1)=N2
active: [13] 34.1 µM | [15] 32.9 µM
inactive: all other assays above

c1ccc(C(O[C@@H]2CCCN(CCc3ccc4c(c3)OCO4)C2)c2ccccc2)cc1
active: [3] 75.9 µM | [4] 68.5 µM | [6] 80.1 µM | [7] 90.7 µM | [10] 73.2 µM | [11] 91000 nM | Caspase-3 (Homo sapiens) 76.7 µM | [13] 12.2 µM | [14] 78.6 µM | [15] 72 µM | [16] 79 µM | CYP2C8 (gene 1558) 77.1 µM | CYP2C9 (gene 1559) 85.2 µM
inactive: [1] | [2] | [5] | [8] | BCL2L11 (gene 10018) | [9] | [12]
